Source: PubChem BioAssay (NCI)
Where “and” joins values, the source holds several entries; their conditions need not be identical. Equal values may be shown once. Compounds without any hit were thinned out: in the full panel of roughly 79,000, 15% have a hit. Calls of active or inactive are those of the source. Cut-off read from the data, not from the text of the source: active = growth inhibition above about 70%; inactive = the rest.

What was measured:
[1] = NCI Yeast Anticancer Drug Screen. Data for the rad14 strain (AID 159);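 note: 0% = growth of vehicle-treated control cultures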; conditions: S. cerevisiae rad14 strain growth inhibition, hits give high values
Summary of the method: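 Here, inhibition of yeast growth was measured after compound exposure, using a strain with a genetic defect in DNA damage repair and vehicle-treated cultures as the reference.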

[2] = NCI Yeast Anticancer Drug Screen. Data for the sgs1 mgt1 strain (AID 161);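 note: 0% = growth of cultures given vehicle only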; conditions: S. cerevisiae sgs1 mgt1 strain, hits give high values
Summary of the method: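 Yeast cells carrying a defined DNA-repair defect were exposed to test compounds. Growth inhibition was measured relative to vehicle-treated controls.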

[3] = NCI Yeast Anticancer Drug Screen. Data for the cln2 rad14 strain (AID 165);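 note: 0% = growth equal to vehicle treated cultures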; conditions: S. cerevisiae cln2 rad14 strain, hits give high values
Summary of the method: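 Yeast carrying cln2 and rad14 alterations (cell cycle control and DNA damage repair) were exposed to compounds. Growth inhibition was measured against vehicle-treated controls.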

[4] = NCI Yeast Anticancer Drug Screen. Data for the bub3 strain (AID 167); conditions: S. cerevisiae bub3 mutant strain, hits give high values
Summary of the method: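 Whole-cell yeast assay. The mutant strain was incubated with compounds, and growth inhibition was determined by comparison with vehicle-treated cells.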

[5] = NCI Yeast Anticancer Drug Screen. Data for the wt2 strain (AID 169);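 note: 0% = growth of vehicle-treated yeast cultures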; conditions: S. cerevisiae wt2 strain growth inhibition, hits give high values
Summary of the method: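 Yeast cells were exposed to test compounds, and growth inhibition was measured relative to vehicle-treated controls.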

[6] = NCI Yeast Anticancer Drug Screen. Data for the mlh1 strain (AID 171);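 note: 0% = growth of vehicle-treated control cultures of the same strain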; conditions: S. cerevisiae mlh1 strain growth inhibition, hits give high values
Summary of the method: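 Yeast carrying a defined genetic alteration in DNA damage repair or cell cycle control were exposed to test compounds. Growth inhibition was measured relative to vehicle-treated controls.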

[7] = NCI Yeast Anticancer Drug Screen. Data for the sgs1 strain (AID 173);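 note: 0% = growth of vehicle-only control cultures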; conditions: S. cerevisiae sgs1 mutant, hits give high values
Summary of the method: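 Yeast mutant strains carrying defined defects in DNA damage repair or cell cycle control were exposed to test compounds. Growth inhibition was scored against vehicle-treated controls.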

[8] = NCI Yeast Anticancer Drug Screen. Data for the mlh1 rad18 strain (AID 175); conditions: S. cerevisiae mlh1 rad18 strain growth inhibition, hits give high values
Summary of the method: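 Growth inhibition of the yeast strain was measured after compound exposure and expressed relative to vehicle-treated controls. The strain carries defined defects in DNA damage repair.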

[9] = NCI Yeast Anticancer Drug Screen. Data for the rad18 strain (AID 177); conditions: S. cerevisiae rad18 mutant growth inhibition, hits give high values
Summary of the method: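 Yeast carrying a defined DNA damage repair alteration were exposed to compounds. Growth inhibition was expressed relative to vehicle-treated controls.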

[10] = NCI Yeast Anticancer Drug Screen. Data for the rad52 strain (AID 147);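 note: 0% = growth of vehicle-treated control cultures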; conditions: S. cerevisiae rad52 mutant growth inhibition, hits give high values
Summary of the method: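 Yeast strain carrying a DNA damage repair alteration was exposed to test compounds. Growth inhibition was measured relative to vehicle-treated controls.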

[11] = NCI Yeast Anticancer Drug Screen. Data for the wt1 strain (AID 149);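 note: 0% = growth of vehicle-treated wt1 cultures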; conditions: S. cerevisiae wt1 strain (SPY 50644) growth inhibition, hits give high values
Summary of the method: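 Measured: growth of wt1 yeast under compound versus vehicle treatment, reported as inhibition.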

[12] = NCI Yeast Anticancer Drug Screen. Data for the rad50EPP+ strain (AID 151);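 note: 0% = growth of vehicle-treated control cultures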; conditions: S. cerevisiae rad50 mutant strain, hits give high values
Summary of the method: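 Yeast strain carrying rad50 alteration (rad50EPP+) exposed to compounds; growth inhibition measured relative to vehicle-treated controls.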

[13] = NCI Yeast Anticancer Drug Screen. Data for the mgt1 strain (AID 153); conditions: S. cerevisiae mgt1 mutant growth inhibition, hits give high values
Summary of the method: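 Yeast mgt1 strain (DNA repair/cell-cycle alteration panel) exposed to compounds; growth inhibition measured relative to vehicle-treated controls.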

[14] = NCI Yeast Anticancer Drug Screen. Data for the rad50 strain (AID 155);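 note: 0% = growth of vehicle-only cultures of the same strain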; conditions: S. cerevisiae rad50 strain growth inhibition, hits give high values
Summary of the method: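 Growth of the mutant yeast was measured after compound exposure and referenced to vehicle-treated cultures.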

[15] = NCI Yeast Anticancer Drug Screen. Data for the mec2-1 strain (AID 157); conditions: S. cerevisiae mec2-1 strain, hits give high values
Summary of the method: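 mec2-1 yeast strain, carrying an alteration in DNA damage repair or cell cycle control, was exposed to compounds; growth inhibition was measured relative to vehicle-treated controls.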

[16] = NCI Yeast Anticancer Drug Screen. Data for the CLN2oe strain (AID 163);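 note: 0% = growth of vehicle-only control cultures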; conditions: S. cerevisiae CLN2oe strain, hits give high values
Summary of the method: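 Yeast cells carrying a defined cell-cycle control alteration were exposed to test compounds. Growth inhibition was scored against vehicle-treated control cultures.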

[17] = at 5.0 µM (retest, dose inferred, filed as 0.5)
[18] = at 50.0 µM (retest, dose inferred, filed as 5.0)

Measured: growth inhibition

COc1ccc(C2C3=C(COC3=O)OC(C)(C)Oc3cc4c(cc32)OCO4)cc1OC (stereo unspecified)
active: [1]; at 100.0 µM 91% | [2]; at 50.0 µM 96.7% | [3]; at 50.0 µM 91.6% | [4]; [18] 86% | [4]; at 50.0 µM 96.3% | [4]; at 100.0 µM 88% | [5]; at 100.0 µM 90% | [6]; at 100.0 µM 94% | [7]; at 100.0 µM 94% | [8]; [18] 96% | [8]; at 50.0 µM 97.5% | [9]; at 100.0 µM 94%
inactive: [1]; at 11.0 µM 5% | [1]; at 33.0 µM 30% | [2]; [17] -9% | [2]; [18] 50% | [3]; [17] -1% | [3]; [18] 57% | [4]; at 1.2 µM -47% | [4]; at 3.7 µM -56% | [4]; [17] -9% | [4]; at 11.0 µM -33% | [4]; at 33.0 µM 24% | [5]; at 1.2 µM 5% | [5]; at 3.7 µM 2% | [5]; at 11.0 µM 8% | [5]; at 33.0 µM 26% | [6]; at 1.2 µM -11% | [6]; at 3.7 µM 0% | [6]; at 11.0 µM 6% | [6]; at 33.0 µM 57% | [7]; at 1.2 µM 37% | [7]; at 3.7 µM 23% | [7]; at 11.0 µM 27% | [7]; at 33.0 µM 61% | [8]; [17] -1% | [9]; at 1.2 µM -4% | [9]; at 3.7 µM 5% | [9]; at 11.0 µM 7% | [9]; at 33.0 µM 41%

Cc1ccc(CC2(OCCN(C)C)CCC(C(C)(C)C)CC2)cc1 (stereo unspecified)
inactive: [10]; at 1.2 µM 8% | [10]; at 3.7 µM 3% | [10]; at 11.0 µM 8% | [10]; at 33.0 µM 37% | [11]; at 1.2 µM 9% | [11]; at 3.7 µM 12% | [11]; at 11.0 µM -5% | [11]; at 33.0 µM 9% | [12]; at 1.2 µM -4% | [12]; at 3.7 µM -9% | [12]; at 11.0 µM -3% | [12]; at 33.0 µM -2% | [13]; at 1.2 µM 14% | [13]; at 3.7 µM 12% | [13]; at 11.0 µM 21% | [14]; at 1.2 µM -3% | [14]; at 3.7 µM 0% | [14]; [17] 13% and 12% | [14]; at 11.0 µM 7% | [14]; at 33.0 µM 64% | [15]; at 1.2 µM -7% | [15]; at 3.7 µM -11% | [15]; [17] -8% and -7% | [15]; at 11.0 µM -7% | [15]; at 33.0 µM 43% | [2]; [17] -5% and -7% | [16]; at 1.2 µM -23% | [16]; at 3.7 µM -18% | [16]; at 11.0 µM -11% | [16]; at 33.0 µM 42% | [3]; [17] 20% and 10% | [4]; at 1.2 µM -23% | [4]; at 3.7 µM -24% | [4]; [17] 11% and 7% | [4]; at 11.0 µM -11% | [4]; at 33.0 µM 6% | [5]; at 1.2 µM -19% | [5]; at 3.7 µM -8% | [5]; at 11.0 µM -16% | [5]; at 33.0 µM 36% | [6]; at 1.2 µM 3% | [6]; at 3.7 µM -1% | [6]; at 11.0 µM 13% | [7]; at 1.2 µM 24% | [7]; at 3.7 µM 26% | [7]; at 11.0 µM 41% | [8]; [17] 9% and 10% | [9]; at 1.2 µM 3% | [9]; at 3.7 µM -14% | [9]; at 11.0 µM -12% | [9]; at 33.0 µM 36%
active: [10]; at 100.0 µM 98% | [11]; at 100.0 µM 99% | [12]; at 100.0 µM 97% | [13]; at 33.0 µM 84% | [13]; at 100.0 µM 99% | [14]; [18] 100% | [14]; at 50.0 µM 98.6% and 98.5% | [14]; at 100.0 µM 98% | [15]; [18] 99% and 93% | [15]; at 50.0 µM 98.5% and 99.3% | [15]; at 100.0 µM 99% | [2]; [18] 85% and 91% | [2]; at 50.0 µM 98.7% and 99.4% | [16]; at 100.0 µM 98% | [3]; [18] 89% and 76% | [3]; at 50.0 µM 99.2% and 99.5% | [4]; [18] 99% | [4]; at 50.0 µM 87.5% and 99.2% | [4]; at 100.0 µM 98% | [5]; at 100.0 µM 99% | [6]; at 33.0 µM 85% | [6]; at 100.0 µM 98% | [7]; at 33.0 µM 82% | [7]; at 100.0 µM 99% | [8]; [18] 100% and 99% | [8]; at 50.0 µM 99.5% and 99.4% | [9]; at 100.0 µM 98%

NC(N)=NS(=O)(=O)c1ccc(Nc2c3ccccc3nc3c(C(=O)NCCO)cccc23)cc1
active: [10]; at 100.0 µM 82% | [14]; [18] 73% | [14]; at 100.0 µM 73% | [9]; at 100.0 µM 77%
inactive: [10]; at 1.2 µM 1% | [10]; at 3.7 µM 3% | [10]; at 11.0 µM 4% | [10]; at 33.0 µM 17% | [11]; at 1.2 µM 1% | [11]; at 3.7 µM 1% | [11]; at 11.0 µM 2% | [11]; at 33.0 µM -1% | [11]; at 100.0 µM 5% | [12]; at 1.2 µM -1% | [12]; at 3.7 µM -5% | [12]; at 11.0 µM -5% | [12]; at 33.0 µM 5% | [12]; at 100.0 µM 37% | [13]; at 1.2 µM -1% | [13]; at 3.7 µM -4% | [13]; at 11.0 µM -3% | [13]; at 33.0 µM 12% | [13]; at 100.0 µM 38% | [14]; at 1.2 µM 0% | [14]; at 3.7 µM 0% | [14]; [17] -11% | [14]; at 11.0 µM 3% | [14]; at 33.0 µM 16% | [14]; at 50.0 µM 69.4% | [15]; at 1.2 µM -3% | [15]; at 3.7 µM 0% | [15]; [17] -4% | [15]; at 11.0 µM -2% | [15]; at 33.0 µM 1% | [15]; [18] -2% | [15]; at 50.0 µM -21.9% | [15]; at 100.0 µM 33% | [2]; [17] 2% | [2]; [18] 20% | [2]; at 50.0 µM 20.4% | [16]; at 1.2 µM 2% | [16]; at 3.7 µM 0% | [16]; at 11.0 µM 4% | [16]; at 33.0 µM -6% | [16]; at 100.0 µM 11% | [3]; [17] 16% | [3]; [18] 17% | [3]; at 50.0 µM -5.1% | [4]; at 1.2 µM -4% | [4]; at 3.7 µM -1% | [4]; [17] -12% | [4]; at 11.0 µM -4% | [4]; at 33.0 µM -4% | [4]; [18] 33% | [4]; at 50.0 µM -1.35% | [4]; at 100.0 µM 7% | [5]; at 1.2 µM 0% | [5]; at 3.7 µM 0% | [5]; at 11.0 µM 1% | [5]; at 33.0 µM 0% | [5]; at 100.0 µM 20% | [6]; at 1.2 µM -2% | [6]; at 3.7 µM 0% | [6]; at 11.0 µM 1% | [6]; at 33.0 µM 1% | [6]; at 100.0 µM 48% | [7]; at 1.2 µM -1% | [7]; at 3.7 µM 0% | [7]; at 11.0 µM 0% | [7]; at 33.0 µM 5% | [7]; at 100.0 µM 43% | [8]; [17] -1% | [8]; [18] 40% | [8]; at 50.0 µM 46% | [9]; at 1.2 µM -1% | [9]; at 3.7 µM 0% | [9]; at 11.0 µM 9% | [9]; at 33.0 µM 7%
